HTT promoter inh – inhibitors of huntingtin promoter activity; HEK293 HTT promoter firefly luciferase reporter, 24 h; Potency, µM (highest dose often 57.5 µM), without a hit: top-dose activity change, negative = inhibition, most hits filed as inhibitors; hit rate 0.93% among 48,000; also: potency is read from the fitted curve at half-maximal effect; nearly all actives have a fitted effect of over 50% in size
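HEK293 Fluc reporter, 2,500 cells/well, 24 h pre-culture; cpds up to 57.5 uM final, 24 h 37 degrees C; Dual-Glo, 10 min RT; normalized vehicle = 0%, zero RLU = -100%.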
HTT-AS act – HTT-AS promoter activation; Potency, µM (titrated, usually from 57.5 µM), inactives show at the top dose activity change, positive = activation, actives largely listed as activators; AID 1508624; HEK293 HTT-AS promoter firefly luciferase reporter, 24 h; response scale: percent change from vehicle, -100% = no light; hit rate 0.24% among 48,000; also: potency is read from the fitted curve at half-maximal effect; nearly all actives have a fitted effect of over 55% in size
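HEK293 Fluc reporter, 2,500 cells/well, 24 h pre-culture; cpds up to 57.5 uM final, 24 h 37 degrees C; Dual-Glo, 10 min RT; normalized vehicle = 0%, zero RLU = -100%.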
PMP22 txn – modulates PMP22 transcription in S16 Schwann cells | hit rate 2% among 43,000 | S16 Pmp22-F2sN Schwann cells, FLuc/NLuc coincidence luminescence, 24 h | Potency, µM (series often up to 57.5 µM), without a hit: at the highest dose activity change, negative = inhibition, usual class: inhibitors; active = clear falling dose curves in both reporters; inconclusive = both reporters move, but less clearly or upward; inactive = either reporter flat; the % is the NLuc reporter signal; also: potency is read from the fitted curve at half-maximal effect; % is scaled to controls: 0 for no effect and ±100 for the full control effect
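S16 Schwann cells carrying FLuc/NLuc coincidence reporter in the Pmp22 3' UTR treated with compound 24 h at 37C; FLuc then NLuc luminescence read sequentially by dual-luciferase reagents.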
S16 F2sN tox – cytotoxicity in S16 Pmp22-F2sN Schwann cells; AID 1508642; hit rate 0.48% among 43,000; S16 Pmp22-F2sN Schwann cells viability, CellTiter-Glo, 24 h; Potency, µM (top dose mostly 57.5 µM), for the others: top-dose activity change, negative = cytotoxicity, usual class: cytotoxic; also: potency is read from the fitted curve at half-maximal effect; % is scaled to controls: 0 for no effect and ±100 for the full control effect; nearly all actives have a fitted effect of over 65% in size
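Rat S16 Schwann reporter line, 24 h treatment with library compounds delivered at 23 nL per well. Cell viability by CellTiter-Glo luminescence.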
pS6 MEF inh – inhibitors of mTORC1 signaling in Tsc2-/- p53-/- MEF cells; Potency, µM (titrated, usually from 38.3 µM), for inactives: at the top dose activity change, negative = inhibition, actives largely listed as inhibitors; Tsc2-/- p53-/- MEF, phospho-rpS6 immunofluorescence/PI, 24 h; hit rate 0.78% among 44,000;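 also: potency is read from the fitted curve at half-maximal effect; plate controls were DMSO for no effect and rapamycin for full effect; nearly all actives have a fitted effect of over 50% in size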
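Plate MEFs (Tsc2-/-, p53-/-, empty vector) in DMEM/10% FBS; after 24 h add compound, incubate 24 h at 37 degree Celsius; fix in PFA/TX-100, block, stain phospho-rpS6 and 10 uM PI; scan at 488 nm; report % positive cells.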
NLuc saturating – counter-screen for PMP22 expression modulators: NanoLuc inhibition, saturating substrate; Potency, µM (series often up to 57.5 µM), without a hit: at the top dose activity change, negative = inhibition, usual class: inhibitors; hit rate 4% among 690; shares compounds with PMP22 txn; Secreted NLuc enzyme (filtered S16 cell medium), Nano-Glo luminescence; also: potency is read from the fitted curve at half-maximal effect; % is scaled to controls: 0 for no effect and ±100 for the full control effect
NLuc Km ctr – inhibits NanoLuc under Km conditions, PMP22 counter-screen; shares compounds with PMP22 txn; hit rate 5% among 690; AID 1508639; Potency, µM (top dose mostly 57.5 µM), for the others: at the highest dose activity change, negative = inhibition, usual class: inhibitors; secreted NLuc enzyme, coelenterazine luminescence, Km conditions; also: potency is read from the fitted curve at half-maximal effect; % is scaled to controls: 0 for no effect and ±100 for the full control effect
FLuc ctr PMP22 – inhibits firefly luciferase, PMP22 counter-screen; 690 tested, under 10 active; Potency, µM (series often up to 57.5 µM), without a hit: at the highest dose activity, negative = inhibition, hits mostly inhibitors; purified P. pyralis FLuc, luminescence, 10 min; shares compounds with PMP22 txn; AID 1508640; also: % of control where 0% means no effect
Target sequence (P08659 whole entry, looked up): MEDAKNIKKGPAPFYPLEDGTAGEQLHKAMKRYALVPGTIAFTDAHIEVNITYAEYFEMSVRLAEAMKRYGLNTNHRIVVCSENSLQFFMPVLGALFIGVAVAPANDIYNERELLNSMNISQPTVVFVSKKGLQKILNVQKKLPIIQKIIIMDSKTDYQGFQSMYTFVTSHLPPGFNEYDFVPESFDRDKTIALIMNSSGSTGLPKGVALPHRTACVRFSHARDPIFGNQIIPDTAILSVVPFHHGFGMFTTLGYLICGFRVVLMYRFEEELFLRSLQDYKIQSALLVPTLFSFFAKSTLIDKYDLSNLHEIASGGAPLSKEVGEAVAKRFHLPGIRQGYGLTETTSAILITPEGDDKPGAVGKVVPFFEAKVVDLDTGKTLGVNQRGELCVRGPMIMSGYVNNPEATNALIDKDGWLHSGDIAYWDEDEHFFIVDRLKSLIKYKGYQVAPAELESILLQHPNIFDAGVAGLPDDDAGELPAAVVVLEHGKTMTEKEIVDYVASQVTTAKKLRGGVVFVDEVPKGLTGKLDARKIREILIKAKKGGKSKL
S16 F2sN tox cnf – confirmation of cytotoxicity in S16 Pmp22-F2sN Schwann cells (luciferase reporters placed in the Pmp22 gene) | shares compounds with PMP22 txn | S16 Schwann cells viability, CellTiter-Glo ATP luminescence, 24 h | Potency, µM (doses to about 57.5 µM), for the others: at the highest dose activity change, negative = viability loss, most hits filed as cytotoxic | hit rate 7% among 690; also: potency is read from the fitted curve at half-maximal effect; % is scaled to controls: 0 for no effect and ±100 for the full control effect
PMP22 txn cnf – confirmation of modulators of PMP22 gene transcription in S16 cells; hit rate 22% among 690; Potency, µM (doses to about 57.5 µM), for the others: at the top dose activity change, negative = inhibition, usual class: inhibitors; shares compounds with PMP22 txn; AID 1508646; S16 Schwann cells Pmp22-F2sN, dual luciferase, 24 h; active = clear falling dose curves in both reporters; inconclusive = both reporters move, but less clearly or upward; inactive = either reporter flat; the % is the FLuc reporter signal; also: potency is read from the fitted curve at half-maximal effect
PMP22 HiBiT cnf – confirmation of modulators of rat PMP22 protein expression; shares compounds with PMP22 txn; S16 Schwann cells Pmp22-HiBiT, luminescence, 48 h; Potency, µM (highest dose often 27.9 µM), for inactives: top-dose activity change, negative = inhibition, usual class: inhibitors; 95 tested, under 10 active
Target sequence (P25094 whole entry, looked up): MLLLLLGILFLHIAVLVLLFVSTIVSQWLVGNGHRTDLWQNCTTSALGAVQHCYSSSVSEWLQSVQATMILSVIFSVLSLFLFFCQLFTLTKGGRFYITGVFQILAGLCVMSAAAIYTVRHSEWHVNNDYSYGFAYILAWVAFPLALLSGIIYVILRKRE
* = called active by the depositor; ? = inconclusive; . = no result given. This is a sample that favours compounds with a hit; in the whole collection about 3.6% have one here. Unless noted, calls follow the shape of the dose curve; as a rule, active = well fitted curve in the direction sought with a large enough effect; inconclusive = small, poorly fitted or top-dose-only effect, or another doubt; inactive = no such curve, though single readings can be large; an effect the other way counts as inactive or inconclusive.

SMILES	HTT promoter inh	HTT-AS act	PMP22 txn	S16 F2sN tox	pS6 MEF inh	NLuc saturating	NLuc Km ctr	FLuc ctr PMP22	S16 F2sN tox cnf	PMP22 txn cnf	others
C=CCn1c(=O)c2cnc(Nc3ccc(N4CCN(C)CC4)cc3)nc2n1-c1cccc(C(C)(C)O)n1	?	-38.1%	.	.	.	.	.	.	.	.
CCCCCCCCCCCCOCCO	-3.1%	0.1%	.	.	.	.	.	.	.	.
CN(C)CCC=C1c2ccccc2COc2ccc(CC(=O)O)cc21	11.0%	8.5%	.	.	.	.	.	.	.	.
CC1CCC(Nc2ncnc3onc(-c4ccc(Cl)cc4)c23)CC1 (stereo not drawn)	?	-31.0%	-10.5%	-1.3%	-6.0%	.	.	.	.	.
Cc1ccc(C)n1-c1nnc(N2CCCC(C(=O)Nc3ccccc3Br)C2)s1 (stereo not drawn)	-15.8%	-2.0%	16.8µM*	-11.6%	-9.0%	-16.9%	?	-0.4%	14.0%	-20.0%
CC1=Nc2cc(C(=O)NC3CCCC3)ccc2Sc2ccc(C)cc21	?	-46.9%	7.81µM*	1.9%	?	-10.4%	3.9%	-7.3%	14.9%	?
O=C(CN1C(=O)C2(CCCC2)NC[C@H]1c1cc(F)cc(F)c1)Nc1ccc2c(c1)C[C@@]1(C2)C(=O)Nc2ncccc21	-1.2%	-11.2%	.	.	.	.	.	.	.	.
O=C(CSc1nc2c([nH]c3ccccc32)c(=O)n1-c1cccc(Cl)c1)c1ccccc1	-18.2%	-15.3%	14.1µM*	4.9%	-4.4%	-2.1%	0.7%	-3.0%	-15.2%	12.2µM*	PMP22 HiBiT cnf=?
CCOC(=O)c1c(C)oc2nc(C)nc(NCCc3ccc(OCC)cc3)c12	?	-32.0%	14.2µM*	-26.6%	5.7%	?	?	-10.1%	-11.4%	?
COc1ccc(-c2cc(-c3ccccc3)nc(SCC(=O)Nc3ccccc3F)c2C#N)cc1	-5.9%	-2.9%	-27.9%	11.6%	-0.2%	.	.	.	.	.
Cc1ccc2nc(N3CCC(C(=O)NCc4ccc(F)cc4)CC3)[nH]c2c1	15.2%	1.5%	4.8%	19.4%	7.8%	.	.	.	.	.
COc1cccc(NC(=O)CCCn2c(=O)c3cccn3c3cccnc32)c1	17.8%	-13.4%	?	0.2%	3.3%	?	?	-0.2%	3.7%	?
CCOc1ccccc1NC(=O)CSc1nc2c(oc3ccccc32)c(=O)n1Cc1ccco1	-15.1%	-21.9%	11.3µM*	?	-3.7%	-15.7%	2.1%	-6.8%	1.7%	-32.9%
COc1ccc(N(CC(=O)Nc2cc(Cl)ccc2C)S(=O)(=O)c2c(C)noc2C)cc1	?	-48.1%	13.5µM*	-4.5%	-17.3%	-8.4%	?	1.0%	-8.1%	?	PMP22 HiBiT cnf=?
CCOC(=O)c1c(NC(=O)c2ccc(S(=O)(=O)N3CCCC(C)C3)cc2)sc2c1CC(C)(C)NC2(C)C (stereo not drawn)	-66.0%	?	?	?	?	.	.	.	.	.
Cc1ccc(OCC(=O)Nc2ccc3nc(SCc4ccccc4)sc3c2)cc1	-6.5%	-2.8%	-39.5%	0.4%	-2.0%	.	.	.	.	.
O=C(Nc1c(Cl)cncc1Cl)c1ccc(OC(F)F)c(OCC2CC2)c1	3.6%	-15.5%	.	.	.	.	.	.	.	.
COc1ccc(-n2c(=O)c3c(c4cc(OC)ccc4n3C)n(CCC(C)C)c2=O)cc1	-13.1%	-16.6%	2.06µM*	8.4%	1.1%	-18.1%	-1.9%	3.1%	8.6%	-21.3%
CCC(C)NC(=O)C1CCN(C(=O)c2cc3sccc3n2Cc2ccc(Cl)cc2)CC1 (stereo not drawn)	8.91µM*	-53.9%	8.91µM*	?	-0.3%	?	?	10.9%	?	13.8µM*	PMP22 HiBiT cnf=1.62µM*
CO[C@H]1C(=O)[C@]2(C)[C@@H](OC)C[C@H]3OC[C@@]3(OC(C)=O)[C@H]2[C@H](OC(=O)c2ccccc2)[C@]2(O)C[C@H](OC(=O)[C@H](O)[C@@H](NC(=O)OC(C)(C)C)c3ccccc3)C(C)=C1C2(C)C	-15.8%	-33.9%	.	.	.	.	.	.	.	.
COc1cc(-c2nc(Cn3nnc(C(=O)Nc4cc(C)cc(C)c4)c3C)c(C)o2)cc(OC)c1OC	?	-34.8%	?	5.5%	-11.5%	4.85µM*	3.85µM*	-8.5%	-1.7%	?
C=CC[C@@H]1C=C(C)C[C@H](C)C[C@H](OC)[C@H]2O[C@@](O)(C(=O)C(=O)N3CCCC[C@H]3C(=O)O[C@H](C(C)=C[C@@H]3CC[C@H](O)[C@H](OC)C3)[C@@H](C)[C@@H](O)CC1=O)[C@@H](C)C[C@@H]2OC	?	-26.4%	.	.	.	.	.	.	.	.
CN[C@H]1[C@@H](O)[C@@H]2O[C@@H]3O[C@H](C)CC(=O)[C@]3(O)O[C@@H]2[C@@H](NC)[C@H]1O	?	-93.5%	.	.	.	.	.	.	.	.
CCOc1ccc(C(=O)Nc2ccc3nc(SCc4ccccc4)sc3c2)cc1	-20.5%	-17.5%	8.91µM*	9.5%	-13.0%	-6.6%	2.3%	3.2%	?	18.3µM*
C=CC[N+]1([C@H]2C[C@H]3[C@@H]4CC[C@H]5C[C@H](O)[C@@H](N6CCOCC6)C[C@]5(C)[C@@H]4CC[C@]3(C)[C@H]2OC(C)=O)CCCC1	-1.7%	-7.4%	.	.	.	.	.	.	.	.
N#Cc1c(C(F)(F)F)cc(-c2cccs2)nc1SCC(=O)Nc1ccc(Cl)cc1	-7.7%	-17.0%	18.9µM*	-4.6%	?	-4.5%	2.7%	-5.1%	9.4%	?
COc1ccc(-c2noc(CSc3nnc(C)n3-c3ccc(C)cc3)n2)cc1OC	?	-37.0%	11.5µM*	-17.7%	4.3%	21.7µM*	13.7µM*	-15.8%	?	-44.4%
CC(=O)NCC(=O)N1[C@H]2CC[C@H]1c1cc(Nc3ncc(C(F)(F)F)c(NC4CCC4)n3)ccc12	?	-38.8%	.	.	.	.	.	.	.	.
Cc1cc(C(=O)N2CCN(c3cccc(Cl)c3)CC2)n(-c2ccccc2)n1	-17.4%	-28.4%	.	.	.	.	.	.	.	.

Assay outcomes deposited in PubChem BioAssay by National Center for Advancing Translational Sciences (NCATS).
